For eight compounds, growth inhibition results are on record in PubChem BioAssay (NCI).

Where “and” joins values, the source holds several entries; their conditions need not be identical. Identical values can stand only once. This is part of a sample that, as a whole, favours compounds with a hit. Of some 79,000 tested, about 15% had one in any assay. More than one record can exist for a structure, and the calls need not agree. Calls of active or inactive are those of the source. No stated cut-off is given here; in the data, active means growth inhibition above about 70%; inactive means the rest.

The nature of assay [1]: NCI Yeast Anticancer Drug Screen. Data for the rad50 strain (AID 155).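 Further: 0% = growth of vehicle-only cultures of the same strain.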 The note with it: S. cerevisiae rad50 strain growth inhibition, stronger effect = higher value. Summed up: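 A DNA repair-deficient yeast mutant serves as the test organism; compound-induced growth inhibition is calculated against vehicle-treated cells.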
Assay [2] in a line: NCI Yeast Anticancer Drug Screen. Data for the mec2-1 strain (AID 157). The note with it: S. cerevisiae mec2-1 strain, stronger effect = higher value. Summed up: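 Readout is yeast growth inhibition, normalised to vehicle-treated controls, in the mec2-1 strain exposed to compound.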
A short description of assay [3]: NCI Yeast Anticancer Drug Screen. Data for the sgs1 mgt1 strain (AID 161).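 Further: 0% = growth of cultures given vehicle only.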 The following applies: S. cerevisiae sgs1 mgt1 strain, stronger effect = higher value. Put shortly: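 Compounds are added to genetically altered yeast, and growth is compared with cultures given vehicle alone to give percent inhibition.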
A short description of assay [4]: NCI Yeast Anticancer Drug Screen. Data for the cln2 rad14 strain (AID 165).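 Further: 0% = growth equal to vehicle treated cultures.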 The note with it: S. cerevisiae cln2 rad14 strain, stronger effect = higher value. Summed up: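 Relative to vehicle controls, growth inhibition of compound-treated cln2 rad14 yeast was recorded.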
Assay [5] in a line: NCI Yeast Anticancer Drug Screen. Data for the bub3 strain (AID 167). The note with it: S. cerevisiae bub3 mutant strain, stronger effect = higher value. Put shortly: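 Inhibition values come from growth of compound-treated mutant yeast normalised to vehicle-treated controls.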
A short description of assay [6]: NCI Yeast Anticancer Drug Screen. Data for the mlh1 rad18 strain (AID 175). The note with it: S. cerevisiae mlh1 rad18 strain growth inhibition, stronger effect = higher value. Summed up:
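Test agents were incubated with a yeast strain of defined genotype (DNA damage repair defect). Inhibition of growth was derived by comparison with vehicle-exposed cultures.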

[7] abbreviates: at 5.0 µM (retest, dose inferred, filed as 0.5).
[8] abbreviates: at 50.0 µM (retest, dose inferred, filed as 5.0).

Turning to `CC1([CH2][Hg][I])CS(=O)(=O)CC(C)([CH2][Hg][I])O1` (centres undefined), the growth inhibition was 99% (active) in assay [1] (setting [7]); 98% (active) in assay [1] (setting [8]); 95.7% (active) in assay [1] (at 50.0 µM); 100% (active) in assay [2] (setting [7]); 99% (active) in assay [2] (setting [8]); 98% (active) in assay [2] (at 50.0 µM). Also, the growth inhibition in assay [3] (setting [7]) was 100% (active); in assay [3] (setting [8]), 99% (active); in assay [3] (at 50.0 µM) it was 97.3% (active); in assay [4] (setting [7]), 99% (active); in assay [4] (setting [8]), 98% (active); in assay [4] (at 50.0 µM), 96% (active). Also, the growth inhibition in assay [5] (setting [7]) is 100% (active); in assay [5] (setting [8]) it was 99% (active); in assay [5] (at 50.0 µM), 97.8% (active); in assay [6] (setting [7]), 99% (active); in assay [6] (setting [8]), 98% (active); in assay [6] (at 50.0 µM), 96.2% (active).

On to `O=C(O)CCCC1CCCCC1`, for which the growth inhibition is 0% (inactive) in assay [1] (setting [7]); 39% (inactive) in assay [1] (setting [8]); 55.1% (inactive) and 57% (inactive) in assay [1] (at 50.0 µM); -2% (inactive) in assay [2] (setting [7]); 21% (inactive) in assay [2] (setting [8]); 37.4% (inactive) and 12.7% (inactive) in assay [2] (at 50.0 µM). The growth inhibition is 4% (inactive) in assay [3] (setting [7]); 43% (inactive) in assay [3] (setting [8]); 43% (inactive) and 44.3% (inactive) in assay [3] (at 50.0 µM); 4% (inactive) in assay [4] (setting [7]); 27% (inactive) in assay [4] (setting [8]); 38.4% (inactive) and 46.7% (inactive) in assay [4] (at 50.0 µM). Further, the growth inhibition was -1% (inactive) in assay [5] (setting [7]); 52% (inactive) in assay [5] (setting [8]); 30.5% (inactive) and 62.9% (inactive) in assay [5] (at 50.0 µM); 2% (inactive) in assay [6] (setting [7]); 51% (inactive) in assay [6] (setting [8]); 8.95% (inactive) and 79.8% (active) in assay [6] (at 50.0 µM).

Consider `O=C1NC(=O)C([N+](=O)[O-])C(=O)N1`, for which the growth inhibition in assay [1] (setting [7]) was 0% (inactive); in assay [1] (setting [8]), -5% (inactive); in assay [1] (at 50.0 µM) it was 62.9% (inactive); in assay [2] (setting [7]), -14% (inactive); in assay [2] (setting [8]) it was -4% (inactive); in assay [2] (at 50.0 µM), 30.1% (inactive). Further, the growth inhibition in assay [3] (setting [7]) was 9% (inactive); in assay [3] (setting [8]), -8% (inactive); in assay [3] (at 50.0 µM) it was 34.5% (inactive); in assay [4] (setting [7]) it was 29% (inactive); in assay [4] (setting [8]), 39% (inactive); in assay [4] (at 50.0 µM), 48.5% (inactive). Further, the growth inhibition in assay [5] (setting [7]) is 15% (inactive); in assay [5] (setting [8]), 43% (inactive); in assay [5] (at 50.0 µM) it was 66.8% (inactive); in assay [6] (setting [7]) it was 10% (inactive); in assay [6] (setting [8]) it was 16% (inactive); in assay [6] (at 50.0 µM) it was 18.8% (inactive).

`CCCCS.[Hg]`: the growth inhibition in assay [1] (setting [7]) was 99% (active); in assay [1] (setting [8]) it was 94% (active); in assay [1] (at 50.0 µM), 98.9% (active); in assay [2] (setting [7]), 99% (active); in assay [2] (setting [8]), 96% (active); in assay [2] (at 50.0 µM), 99% (active). Besides, the growth inhibition in assay [3] (setting [7]) was 99% (active); in assay [3] (setting [8]), 94% (active); in assay [3] (at 50.0 µM), 99.1% (active); in assay [4] (setting [7]), 97% (active); in assay [4] (setting [8]), 93% (active); in assay [4] (at 50.0 µM), 98.7% (active). Moreover, the growth inhibition was 99% (active) in assay [5] (setting [7]); 93% (active) in assay [5] (setting [8]); 98.8% (active) in assay [5] (at 50.0 µM); 99% (active) in assay [6] (setting [7]); 94% (active) in assay [6] (setting [8]); 99.2% (active) in assay [6] (at 50.0 µM).

Consider `CC[CH2][Sn]([CH2]CC)([CH2]CC)[CH2]CCBr`, for which the growth inhibition in assay [1] (setting [7]) is 98% (active); in assay [1] (setting [8]), 99% (active); in assay [1] (at 50.0 µM), 99.5% (active); in assay [2] (setting [7]) it was 99% (active); in assay [2] (setting [8]) it was 100% (active); in assay [2] (at 50.0 µM) it was 99.7% (active). In addition, the growth inhibition in assay [3] (setting [7]) was 99% (active); in assay [3] (setting [8]) it was 100% (active); in assay [3] (at 50.0 µM), 99.6% (active); in assay [4] (setting [7]), 99% (active); in assay [4] (setting [8]), 98% (active); in assay [4] (at 50.0 µM) it was 99.3% (active). The growth inhibition was 99% (active) in assay [5] (setting [7]); 99% (active) in assay [5] (setting [8]); 99.7% (active) in assay [5] (at 50.0 µM); 99% (active) in assay [6] (setting [7]); 99% (active) in assay [6] (setting [8]); 99.5% (active) in assay [6] (at 50.0 µM).

Consider `ClCCCCCl`, for which the growth inhibition in assay [1] (setting [7]) was 13% (inactive); in assay [1] (setting [8]), -2% (inactive); in assay [1] (at 50.0 µM) it was 32.2% (inactive); in assay [2] (setting [7]) it was -4% (inactive); in assay [2] (setting [8]), -2% (inactive); in assay [2] (at 50.0 µM), 16.8% (inactive). The growth inhibition was 5% (inactive) in assay [3] (setting [7]); -5% (inactive) in assay [3] (setting [8]); -18.9% (inactive) in assay [3] (at 50.0 µM); 5% (inactive) in assay [4] (setting [7]); -6% (inactive) in assay [4] (setting [8]); 41% (inactive) in assay [4] (at 50.0 µM). Also, the growth inhibition is 4% (inactive) in assay [5] (setting [7]); 0% (inactive) in assay [5] (setting [8]); -17.6% (inactive) in assay [5] (at 50.0 µM); 4% (inactive) in assay [6] (setting [7]); -1% (inactive) in assay [6] (setting [8]); 26.6% (inactive) in assay [6] (at 50.0 µM).

With `CC(Cc1ccccc1)N(C)Cc1ccc(-c2ccccc2)o1` (centres undefined), the growth inhibition in assay [1] (setting [7]) is 27% (inactive); in assay [1] (setting [8]), 91% (active); in assay [1] (at 50.0 µM), 31.2% (inactive); in assay [2] (setting [7]), 7% (inactive); in assay [2] (setting [8]), 75% (active); in assay [2] (at 50.0 µM), 34% (inactive). The growth inhibition in assay [3] (setting [7]) was 14% (inactive); in assay [3] (setting [8]) it was 94% (active); in assay [3] (at 50.0 µM) it was 63.6% (inactive); in assay [4] (setting [7]), 16% (inactive); in assay [4] (setting [8]) it was 88% (active); in assay [4] (at 50.0 µM), 14.6% (inactive). The growth inhibition was 6% (inactive) in assay [5] (setting [7]); 96% (active) in assay [5] (setting [8]); 20.6% (inactive) in assay [5] (at 50.0 µM); 12% (inactive) in assay [6] (setting [7]); 91% (active) in assay [6] (setting [8]); 81.3% (active) in assay [6] (at 50.0 µM).

Regarding `O=C(COc1ccc(Cl)c(Cl)c1)N(Cc1ccccc1)Cc1ccc[n+](Cc2ccc(S(=O)(=O)F)cc2)c1`, the growth inhibition in assay [1] (setting [7]) was 4% (inactive); in assay [1] (setting [8]), 99% (active); in assay [1] (at 50.0 µM), 43.5% (inactive); in assay [2] (setting [7]) it was -59% (inactive); in assay [2] (setting [8]) it was 100% (active); in assay [2] (at 50.0 µM) it was 51.9% (inactive). The growth inhibition in assay [3] (setting [7]) was 1% (inactive); in assay [3] (setting [8]), 100% (active); in assay [3] (at 50.0 µM), 53.6% (inactive); in assay [4] (setting [7]), 5% (inactive); in assay [4] (setting [8]), 98% (active); in assay [4] (at 50.0 µM), 56.9% (inactive). For the same compound, the growth inhibition in assay [5] (setting [7]) is 3% (inactive); in assay [5] (setting [8]), 99% (active); in assay [5] (at 50.0 µM), 52.5% (inactive); in assay [6] (setting [7]), 4% (inactive); in assay [6] (setting [8]) it was 99% (active); in assay [6] (at 50.0 µM), 59.4% (inactive).
